What all share (assay): NCI-60 one-dose screen, 48 h (100 = growth as untreated, 0 = no growth, -100 = all killed)
Common to all, as to conditions: 10 µM unless noted

The test system of assay [1] is HCT-15 colon.
The test system of assay [2] is HT29 colon.
The subject of assay [3] is SNB-75 CNS.
In assay [4] the test system is SNB-19 CNS.
Assay [5] relates to PC-3 prostate.
Assay [6] concerns UACC-62 melanoma.
Assay [7] deals with LOX IMVI melanoma.
For assay [8], the system named is SK-MEL-28 melanoma.
Assay [9] deals with SK-MEL-5 melanoma.
The subject of assay [10] is U251 CNS.

This is part of a sample that, as a whole, favours compounds with a hit. Of some 83,000 tested, about 20% had one in any assay.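 Step 1: grow cells in 96-well plates. Step 2: add test compound at a single concentration. Step 3: incubate 48 h. Step 4: record percent growth.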 Values without a mark were called inactive. Active and inactive are the calls of the source. Rule for the calls: active = growth percent below 10; inactive = the rest.

15 compounds from PubChem BioAssay (NCI) can be followed below.

As to `COC(=O)[C@@H]1CCCN1C(=O)[C@@H]1CCCN1C(=O)[C@@H](Cc1c[nH]c2ccccc12)NC(=S)Nc1cc(C(F)(F)F)cc(C(F)(F)F)c1`, the growth in assay [1] is 74.6%; in assay [2], 51.1%; in assay [3] it was 32.7%; in assay [4], 69.3%; in assay [5], 43.4%; in [6] it was 58.1%. Besides, the results for the growth in [7] and in assay [8] were 23.3% and 33.7%, respectively.
Regarding `COC(=O)[C@H]1CCCN1C(=O)[C@H]1CCCN1C(=O)[C@@H](Cc1c[nH]c2ccccc12)NC(=S)Nc1cc(C(F)(F)F)cc(C(F)(F)F)c1`, the growth in assay [1] is 55.5%; in assay [2], 39%; in [3], 40.3%; in [4], 36.8%; in [5], 34%; in [6] it was 58.7%. The growth in assay [7] was 44.2%; in assay [8], 53%.
On to `CCCCCCCCCCCC(=O)[O][Sn]([CH2]CCC)([CH2]CCC)[CH2]CCC`, for which the growth was -87.2% (active) in assay [1]; -90.3% (active) in assay [2]; -100% (active) in assay [3]; -95.5% (active) in assay [4]; -92.6% (active) in assay [5]; -97.8% (active) in assay [9]. Moreover, the growth in assay [7] is -90.1% (active).
Regarding `COc1ccc(C(=O)C2=CC(=O)C(=O)C2)cc1OC`, the growth was 96.2% in assay [1]; 98.1% in assay [2]; 90.8% in [3]; 105% in assay [4]; 94.5% in [5]; 103% in assay [9]. Also, the growth in [7] is 101%.
`CCOC(=O)C1=C(C)N2C(=NC3=C(CCCC/C3=C\c3ccccc3)C2c2ccccc2)S1` (stereo unspecified): the growth is 96.9% in assay [1]; 84.4% in assay [2]; 96.9% in assay [3]; 98.3% in assay [10]; 87.6% in [5]; 85.5% in assay [6]. For the same compound, the growth in assay [7] was 100%; in assay [8], 98%.
For `COc1nc2c(cc1S(=O)(=O)c1ccccc1)CCc1c-2cnn1-c1ccccc1Cl`, the growth in assay [1] was 51.5%; in assay [2] it was 36.9%; in assay [3], 50.9%; in [4], 64.5%; in assay [5], 35.9%; in [9] it was 68%. Besides, the growth in assay [6] is 60%; in assay [7], 78%; in assay [8], 85.2%.
In the case of `O=c1nc(NO)[nH]c(=O)n1Cc1ccccc1`, the growth is 101% in assay [1]; 103% in [2]; 99.7% in assay [10]; 98.1% in assay [5]; 105% in assay [6]; 103% in [7]. In assay [8], the growth is 107%.
Turning to `CC1=C(C/C=C(\C)CCC[C@H](C)CCC[C@H](C)CCCC(C)C)C(=O)c2ccccc2C1=O`, the growth in assay [1] was 104%; in [2], 105%; in assay [4] it was 101%; in assay [10] it was 98.5%; in assay [5] it was 98.2%; in assay [9] it was 112%. Further, the growth in assay [6] is 105%; in assay [7] it was 96.4%; in [8], 128%.
Regarding `COc1ccc(/C=C2\Oc3cc(C)c(Cl)cc3C2=O)cc1OC`, the growth is 96.5% in assay [1]; 109% in [2]; 98.4% in assay [4]; 96.8% in assay [10]; 101% in [5]; 91.8% in assay [9]. For the same compound, the growth in assay [6] was 87.3%; in [7] it was 92.9%; in assay [8], 114%.
On to `Cn1c2ccccc2c2nn(C(=O)c3ccccc3)c(=O)nc21`, for which the growth in [1] is 101%; in [2], 105%; in assay [4] it was 99%; in assay [10], 112%; in assay [5], 92.4%; in [6] it was 105%. Moreover, the growth in assay [7] is 99.3%.
Turning to `CON=C1C[C@]2(C[C@@H]3C[C@@H](C/C=C(\C)C[C@@H](C)/C=C/C=C4\CO[C@@H]5[C@H](O)C(C)=C[C@@H](C(=O)O3)[C@]45O)O2)O[C@H](/C(C)=C/C(C)C)[C@H]1C`, the growth in assay [1] is 48.4%; in assay [3] it was 140%; in [4], 63.3%; in assay [10], 39.5%; in assay [5] it was 13.5%; in assay [9], 65.1%. Moreover, the figures for the growth in [6], in assay [7] and in [8] were 70.6%, 55.3% and 85.8%, respectively.
With `COc1cc(/C=N/NC(=O)c2cnn3c2NC(c2ccccc2)C3)ccc1OC1CCCC1` (stereo unspecified), the growth in assay [1] is 24.6%; in assay [3] it was -13.7% (active); in assay [4], 39.1%; in assay [10] it was 33%; in [5] it was 10.1%; in [9], 25.6%. Moreover, the growth in assay [6] was 23.8%; in assay [7], 21.7%; in [8] it was 40.3%.
As for `C=CC(=O)N1CC2(CC(n3nc(-c4ccc(Oc5ccccc5)cc4)c4c(N)ncnc43)C2)C1`, the growth in assay [1] was 29.2%; in assay [2] it was 31.7%; in assay [4], 36.6%; in [10] it was 21%; in [5], 51.3%; in [6] it was 7.95% (active). Moreover, the growth in [7] was -17.8% (active); in assay [8], 29%.
For `COc1cccc(C2CC(=O)Nc3cc4c(cc32)CCC4)c1OC` (stereo unspecified), the growth in assay [1] was 36.4%; in assay [2], 9.41% (active); in assay [4], 80.8%; in assay [10], 42.4%; in [5] it was 69.3%; in [6], 52.1%. The growth in assay [7] is 59.6%; in [8], 68.9%.
For `COc1ccc(OC)c(C2C(C#N)=C(N)Oc3cc(O)ccc32)c1` (stereo unspecified), the growth in assay [1] is 94.4%; in assay [2] it was 95.4%; in [4], 102%; in [10], 99%; in assay [5], 95.5%; in assay [6], 91.9%. Further, the growth in [7] is 100%; in [8] it was 103%.
